# Assay results as given in PubChem BioAssay AID1626 (SRMLSC, 2009).
# Where “and” joins values, the source holds several entries; their conditions need not be identical. Identical values can stand only once. Among all 220,000 compounds or so, about 2,000 (0.91%) were called active. Another 2% or so got no clear call; they are omitted. These entries were drawn from the full list. Results with a measured potency or affinity are listed apart. Unmarked numbers belong to inactive results. Cut-off read from the data, not from the text of the source: inconclusive = inhibition above about 80% without an active follow-up result; inactive = below that; test concentration not stated here.
# Assay: M. tuberculosis H37Rv growth inhibitors, H37Rv strain (AID 1626);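 note: bacteria incubated seven days before Alamar blue readout; 0% = bacteria only wells and 100% = bacteria with antibiotic wells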
# Details: stronger effect = higher value, concentration not given here
row,SMILES,inhibition
1,COc1ccccc1C(=O)Nc1c(C)cc(Br)cc1C,21.1%
2,CCCN1C(=O)C(O)(CC(=O)c2cccc(OC)c2)c2ccccc21 (centres undefined),-1.3%
3,O=C(O)c1ccc(N2C(=O)CC(SC(=NCc3ccc4c(c3)OCO4)Nc3ccccc3)C2=O)cc1 (centres undefined),1.43%
4,CCc1ccc(NC(=O)c2cnn(-c3ccccc3)c2C)cc1,1.29%
5,COc1ccc(-n2c(Cc3cccs3)nnc2SCC(=O)Nc2ccc3c(c2)OCCO3)cc1,-1.02%
6,COc1ccc(-c2cc(C(=O)NC3CCCC3)no2)cc1OC,9.4%
7,O=[N+]([O-])c1cccc(-c2nnc(CNC3CC3)o2)c1,1.99%
8,CC(C)c1ccc(OCC(=O)N2CCCCCC2)c(Br)c1,4.07%
9,Cc1ccc(NC(=O)C2CC(=O)Nc3nncn32)cc1 (centres undefined),-5.26%
10,Cc1c(Cl)cccc1S(=O)(=O)Nc1ccnn1C,-14.5%
11,O=C(CCSc1ccccc1)Nc1nccs1,3.44%
12,c1ccc(-c2csc(Nc3cccnc3)n2)nc1,10.1%
13,c1ccc(Nc2nc(-c3ccncc3)cs2)cc1,5.87%
14,O=C(Nc1nccs1)C12CC3CC(C1)CC(C(=O)Nc1nccs1)(C3)C2,1.25%
15,O=C(Nc1ccccn1)C12CC3CC(C1)CC(C(=O)Nc1ccccn1)(C3)C2,-2.92%
16,O=C(CCS(=O)(=O)c1ccccc1)Nc1nc(-c2ccccn2)cs1,73.5%
17,O=C(Nc1nc(-c2nc3ccccc3s2)cs1)C1CC1,7.59%
18,O=C(CN1C(=O)CCC1=O)Nc1nc(-c2ccccn2)cs1,2.51%
19,O=c1[nH]c(N2CCOCC2)nc2ncn(Cc3ccccc3)c12,-3.03%
20,COc1ccc(NS(=O)(=O)c2ccc(Cl)c(C(=O)O)c2)cc1S(=O)(=O)N1CCCCC1,-7.19%
21,O=c1[nH]c(N2CCc3ccccc3C2)nc2c1CCC2,-0.21%
22,CCOC(=O)N1CCN(c2ccc([N+](=O)[O-])cc2F)CC1C (centres undefined),9.74%
23,CCCCn1c(CNC(C)=O)nc2ccccc21,1.64%
24,COC(=O)c1[nH]c2cc(C)ccc2c1NC(=O)CN1CCN(c2ccccc2OC)CC1,45%
25,CCC(C)NC(=S)Nc1ccc(F)cc1 (centres undefined),0.18%

row,SMILES,inhibition
1,CCc1nnc(NC(=O)C(NC(=O)c2ccccc2Cl)C(C)C)s1 (centres undefined),3.06%
2,Cc1csc(NC(=O)C(NC(=O)c2ccccc2F)C(C)C)n1 (centres undefined),5.45%
3,CCOC(=O)c1sc(=NC(=O)/C=C/c2ccccc2)n(C)c1C,-0.27%
4,COc1ccc(/C(N)=N/OC(=O)c2ccc3c(c2)OCO3)cc1,3.21%
5,O=[N+]([O-])c1cccc(Cl)c1CSc1ccccn1,0.94%
6,O=C(CCCn1cnc([N+](=O)[O-])n1)Nc1cccc(Cl)c1Cl,1.24%
7,O=[N+]([O-])c1ncn(Cc2ccccc2Cl)n1,3.07%
8,O=C(COC(=O)/C=C/c1ccccc1)Nc1cc(C(F)(F)F)ccc1N1CCOCC1,-0.9%
9,CC(C)N(Cc1cn(C)nc1-c1cccc(Cl)c1)Cc1nccn1C,7.78%
10,CN1CCC(=NNC(=O)COc2ccc(Cl)cc2)CC1,2.45%
11,COc1ccccc1OCC(=O)NNc1c2ccccc2nc2ccccc12,-2.19%
12,O=[N+]([O-])c1ccc2c(c1)oc1ccccc12,-1.07%
13,Nc1ccc2oc3ccc(N)cc3c(=O)c2c1,3.5%
14,Cc1cc(NC(=O)c2ccc3c(c2)C(=O)N(CC(C)C)C3=O)no1,1.19%
15,COc1ccc(-c2noc(CSc3nnc(CCc4ccccc4)n3-c3ccccc3)n2)cc1OC,6.96%
16,CCOc1ccccc1CNc1ccc(O)cc1,-6.88%
17,Fc1cccc(COc2ccccc2CNc2ccccc2)c1,15.2%
18,COc1ccc(-n2nnnc2SCC(=O)Nc2nc3c(s2)CCCC3)cc1,-4.11%
19,COc1ccc(C(=O)NCCN2C(=O)S/C(=C\c3cccnc3)C2=O)c(OC)c1OC,8.22%
20,Cc1cccc(C)c1OCCCCc1c(C)n[nH]c1C,78.5%
21,Cc1n[nH]c(C)c1CCCOc1ccccc1,-17.6%
22,Cc1cccc(OCCCc2c(C)n[nH]c2C)c1,1.52%
23,Cc1n[nH]c(C)c1CCCCOc1ccccc1,-2.76%
24,Cc1n[nH]c(C)c1CCOc1ccc(C(C)C)cc1,-3.37%
25,Cc1ccccc1OCCCc1c(C)n[nH]c1C,33%

row,SMILES,inhibition
1,Cc1nc(NC(=O)COC(=O)c2ccc(S(=O)(=O)N3CCc4ccccc4C3)cc2)c(Cl)cc1Cl,-3.47%
2,COc1cc(NC(=S)N2CCC(C(O)(c3ccccc3)c3ccccc3)CC2)cc(OC)c1,4.64%
3,COc1ccccc1C(=O)NNC(=O)c1nn(Cc2ccccc2)c(=O)c2ccccc12,2.78%
4,Cc1[nH][nH]c(=O)c1N=Nc1ccc(Cl)cc1,-0.49%
5,O=c1cc(CSCc2ccc(Cl)cc2)[nH]c(=O)[nH]1,7.09%
6,COc1cc2c(cc1NC(=O)CSc1nc3ccc(C)cc3[nH]1)oc1ccccc12,51.1%
7,COc1cc2c(cc1NC(=O)CSc1ccccc1)oc1ccccc12,83%
8,COc1ccc(-c2cc(C(F)(F)F)n3nc(C(=O)Nc4c(C)n(C)n(-c5ccccc5)c4=O)cc3n2)cc1,8.28%
9,CCNc1nc(Cl)nc(NNC(=O)C(C)Oc2ccccc2)n1 (centres undefined),0.39%
10,CCN(c1ccc(NC(=O)CN2C(=O)NC3(CCOc4ccccc43)C2=O)cc1)C(C)C (centres undefined),-1.8%
11,N#CCSc1nnc(N)s1,8.52%
12,Nc1c2c(nc3ccn(-c4ccccc4)c(=O)c13)CCCCC2,11.1%
13,Nc1c2c(nc3ccccc13)CCC2,3.36%
14,Cc1ccc(CNC(=O)C2CC(c3ccccc3F)=NO2)cc1 (centres undefined),0.74%
15,CCOC(=O)CN(C#N)c1nc(C)cc(C)n1,-5.87%
16,COC(=O)CN(C#N)c1nc(N(C)C)nc(N(C)C)n1,-2.49%
17,CCCCCCN1CCN(c2ccccc2Cl)CC1,4.25%
18,O=C(Nc1ccc(F)cc1F)Nc1ccccc1C(=O)NCCN1CCNC1=O,-7.32%
19,CC(C)CCOCc1nc2sc3c(c2c(=O)[nH]1)CCC(C)C3 (centres undefined),5.08%
20,CCOC(=O)c1nc2sc3c(c2c(=O)[nH]1)CCCC3,6.3% and 4.22%
21,CCOC(=O)N1CCC(NC(=O)CS(=O)Cc2nc(-c3ccc(OC)c(OC)c3)oc2C)CC1 (centres undefined),1.72%
22,COc1ccc(Nc2cc(C)nc(NCc3ccccc3)n2)cc1,20.5%
23,Cc1cc(N/N=C/c2ccccc2)nc(NCc2ccccc2)n1,7.85%
24,Cc1cc(N2CCCCC2)nc(NCc2ccccc2)n1,11.8%
25,Cc1cc(OC2CCCCC2)nc(NCc2ccccc2)n1,6.25%

row,SMILES,inhibition
1,Cc1ccc(/C=N/Nc2cc(C)nc(NCc3ccccc3)n2)cc1,-1.4%
2,CCCCNc1cc(C)nc(NCc2ccccc2)n1,8.03%
3,COc1ccc(NC(=O)CCCCn2c(=O)[nH]c3ccccc3c2=O)cc1,-8.84%
4,CCc1cc(C(=O)N2CCc3c([nH]c4ccccc34)C2c2ccc(OC)cc2F)no1 (centres undefined),1.56%
5,CC(=O)OC1c2ccccc2C(=O)N1Cc1ccccc1 (centres undefined),-4.69%
6,Fc1ccc(CSc2ncnc3c2oc2ccccc23)cc1,15.6%
7,Cc1nc(SCCO)c2oc3ccccc3c2n1,10.1%
8,Cc1nc(SCC(=O)Nc2ccc(F)cc2)c2oc3ccccc3c2n1,-5.02%
9,Fc1cccc(CSc2ncnc3c2oc2ccccc23)c1,5.28%
10,CCc1nc2c(c(=O)c3ccccc3n2C)c(=O)n1CCc1ccc(OC)cc1,19.9%
11,O=C(NCc1nc(-c2ccc(C(F)(F)F)cc2)no1)Nc1ccc(OC(F)(F)F)cc1,-5.05%
12,O=C(NCc1nc(-c2ccc(C(F)(F)F)cc2)no1)Nc1ccc(F)cc1F,8.4%
13,COc1ccc(N(C(=O)CNC(=O)c2cccs2)C(C(=O)NCC2CCCO2)c2ccccc2)cc1OC (centres undefined),-7.89%
14,O=C(c1ccc(F)cc1)N1CCN(c2ccc([N+](=O)[O-])cc2-n2cccc2)CC1,20.4%
15,Cc1ccc(C(=O)N2CCN(c3ccc([N+](=O)[O-])cc3-n3cccc3)CC2)cc1,33.7%
16,COCC(C)NC(=S)NC(=O)c1cc(S(=O)(=O)N2CCOCC2)ccc1C (centres undefined),4.56%
17,COc1cccc(NC(C(=O)Nc2cccc(C(C)=O)c2)c2ccccc2)c1 (centres undefined),6.16%
18,Cc1cc(C)c2nc(Nc3nc(-c4ccccc4)cc(=O)[nH]3)nc(C)c2c1,2.35%
19,CCn1cc(C(=O)O)c(=O)c2cc(F)c(N3CCN(C(=S)NC(=O)c4ccc(F)cc4)CC3)cc21,15.9%
20,O=C(O)c1cn(C2CCCCC2)c2ccccc2c1=O,-2.4%
21,Cc1c(-n2cc(C(=O)O)c(=O)c3cc(F)c(N4CCCC(O)C4)c(F)c32)c(=O)n(-c2ccccc2)n1C (centres undefined),-0.64%
22,Cc1cccc(-c2cc(=O)c(C(=O)O)cn2-c2ccc(F)cc2F)c1,-8.14%
23,CC1CCc2cc(F)cc3c(=O)c(C(=O)O)cn1c23 (centres undefined),14.4%
24,CCOC(=O)c1cn(C2CC2)c2c(F)c(F)c(F)cc2c1=O,-2.19%
